High-throughput results from PubChem BioAssay.
Rows were chosen to be rich in hits. Some 12% of all compounds tested hit in one or more screens of this group.
Shiga toxin inh: Shiga toxin inhibition; Vero cells, Shiga toxin protein synthesis inhibition reporter; inhibition, % at 38.7 µM; 290,000 compounds, 9.2% hits; in the data active = inhibition mostly above about 28%, no sharp cut-off; inactive = mostly below about 43%
Cycloheximide cs: counter-screen hit for Shiga toxin inhibitors, cycloheximide; cell reporter, cycloheximide protein synthesis inhibition counterscreen; max response, %; 300,000 compounds, 12% hits; AID 2314; in the data active = max response mostly above about 13%, no sharp cut-off; inactive = mostly below about 14%; note: read at 38.3 µM for the half of the compounds with a filed dose
Sm TGR block: blocks Schistosoma mansoni thioredoxin glutathione reductase; Q962Y6; 360,000 compounds, 3% hits; Potency, µM (highest dose often 114 µM), actives largely listed as inhibitors; purified TGR, DTNB reduction, TNB absorbance 405 nm; AID 485364; active = well fitted inhibition curve with a large enough effect; inconclusive = small, poorly fitted or top-dose-only effect; inactive = no such curve, though single readings can be large or run the other way; note: nearly all actives have a fitted effect of over 60% in size
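First, TGR (20 nM dispensed) and NADPH were mixed with compound. Second, a 15 min room-temperature incubation followed. Third, further NADPH and then DTNB were added to start the reaction. Finally, TNB absorbance was monitored kinetically.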
FMDV antiviral: foot and mouth disease virus antiviral activity | 410,000 compounds, 1.2% hits | AID 1159524 | Potency, µM (series often up to 57.9 µM), usual class: inhibitors | FMDV antiviral cell-based qHTS; calls by dose curve; tested in HEK293T cells; note: read-out not given here; nearly all actives have a fitted effect of over 45% in size
Of the large screens only hits and unclear results are named; the others gave an inactive call.

COC(=O)C(NS(N)(=O)=O)C(C)C (stereo unspecified)	none (no result: Sm TGR block, FMDV antiviral)
CCOc1ccccc1NC(=O)C(=O)/C=C(\O)c1cc(OC)ccc1OC	none
COc1cccc(CNC(=O)CSC2=Nc3ccccc3C3=NC(C(C)C)C(=O)N23)c1 (stereo unspecified)	none (no result: Shiga toxin inh, Cycloheximide cs)
CCCCN1CCCc2cc(CN(CCCN3CCOCC3)C(=O)Nc3ccc(CC)cc3)ccc21	FMDV antiviral inconclusive (no result: Shiga toxin inh, Cycloheximide cs)
Cn1c2ccccc2c2nnc(SCc3nnc(-c4ccccc4)o3)nc21	none (no result: FMDV antiviral)
COCCCn1c(SCC(=O)Nc2ccc(C(C)=O)cc2)nc2ccccc2c1=O	Shiga toxin inh 79.8, Cycloheximide cs 44.6
CCOC(=O)c1c(-c2ccc(C)o2)csc1NC(=S)NC(=O)c1ccc(F)cc1	FMDV antiviral inconclusive
O=C1/C(=C\c2ccco2)SC(=S)N1c1ccc(O)cc1	Sm TGR block inconclusive
COCCCNC(=O)Nc1ccc(F)cc1F	none
Cc1nc2ccc(NC(=O)Cc3ccsc3)cc2s1	Cycloheximide cs 27.6
CN1C(=O)/C(=C/c2cc3c(cc2Br)OCO3)NC1=S	none
O=C1CC(C(=O)N2CCC(N3CCC(C(=O)NC4CC4)CC3)CC2)c2ccccc21 (stereo unspecified)	Sm TGR block 40µM
COC(=O)c1ccc(COc2ccc(C(=O)c3ccccc3)cc2)o1	none
COC(=O)c1ccccc1NC(=O)NCc1ccccn1	none
COc1ccc(/C=N/OCC(=O)Nc2nc3ccccc3s2)cc1OC	Cycloheximide cs 20
O=C1/C(=C/c2ccco2)SC(=S)N1c1cccnc1	Sm TGR block 14µM
COc1ccc(C)cc1-n1c(=O)c2ccccc2c2ccccc2c1=O	FMDV antiviral 25µM
CC(C)(C)NC(=O)CSc1nc2ccc(NC(=O)CSc3nnnn3Cc3ccccc3)cc2s1	FMDV antiviral 14µM
CCC(C)c1ccc(NC(=O)c2[nH]c(C)c(C(C)=O)c2C)cc1 (stereo unspecified)	Shiga toxin inh 71, Cycloheximide cs 23
O=C(CCCc1ccccc1)Nc1ccccn1	Shiga toxin inh 74, Cycloheximide cs 19 (no result: Sm TGR block)
COC(=O)c1cccc(NC(N)=S)c1	none (no result: Sm TGR block)
O=C(CN1C(=O)/C(=C/c2ccccc2F)SC1=S)NC1C=CS(=O)(=O)C1 (stereo unspecified)	none
COc1ncccc1-c1nnn(-c2ccccc2Br)n1	none (no result: Shiga toxin inh, Cycloheximide cs, Sm TGR block)
COc1ccc(C(=O)Nc2ccncc2)cc1OC	none (no result: FMDV antiviral)
CN(Cc1nc2ccccc2[nH]1)Cc1nc(CC2CC2)no1	Cycloheximide cs 16.2
CC1CN(CC(=O)NCCC2COc3ccccc3O2)Cc2cc(Cl)ccc2O1 (stereo unspecified)	none (no result: Shiga toxin inh, Cycloheximide cs, Sm TGR block)
O=c1oc(-c2cccc([N+](=O)[O-])c2)nc2ccccc12	none (no result: Shiga toxin inh)
Oc1cc(-c2nc3ccccc3s2)cc2c1OCCN(Cc1cccn1-c1nccs1)C2	none (no result: Shiga toxin inh, Cycloheximide cs, Sm TGR block)
CCCCCCCNC(=O)C1(CC2CC(c3ccc(Cl)cc3)=NO2)CCNCC1 (stereo unspecified)	Sm TGR block 40µM
Cc1cc(C)n2c(Nc3ccccc3)c(-c3ccccc3)nc2n1	none (no result: Shiga toxin inh, Cycloheximide cs)
CCOC(=O)c1cc(-c2ccc(/C=C3/C(=O)NC(=O)C(C#N)=C3C)o2)ccc1Cl	Sm TGR block 7.9µM
O=C(N/N=C\c1cc2c(cc1Cl)OCO2)c1cccs1	Shiga toxin inh 69, Cycloheximide cs 26
CCN(CC)C(=O)c1sc2c(c1C)c(=O)n(-c1ccc(C)c(C)c1)c(=O)n2CC(=O)Nc1ccc(F)cc1	none (no result: Shiga toxin inh, Cycloheximide cs)
CC1CCC(=O)N(CCOc2ccccc2)CC1 (stereo unspecified)	Shiga toxin inh 58, Cycloheximide cs 39
c1ccc(-c2ccc(-c3n(-c4ccccn4)c4ccccc4[n+]3-c3ccccn3)cc2)cc1	FMDV antiviral 14µM
COCCc1nc2ccc(C(=O)N(C)Cc3cccc(-n4cccn4)c3)cc2o1	Shiga toxin inh 81.7, Cycloheximide cs 62.4
O=C1C(=Cc2ccco2)C(=O)c2ccccc21	Cycloheximide cs 37
Cc1cc(O)c(/C=N/Nc2ccccc2)c(=O)o1	Cycloheximide cs 20
COc1ccc(-c2nc(SCC(=O)Nc3ccc4c(c3)OCO4)c(-c3ccccc3)[nH]2)cc1	none (no result: Shiga toxin inh, Cycloheximide cs)
CC(=O)c1cnc2c(-c3ccc(Cl)cc3)cnn2c1C	Shiga toxin inh 39.5
CCc1ccccc1NC(=O)N1CCc2ccccc2C1	none
CN1CC(=O)N(CC(=O)Nc2ccc(Cl)c(C(F)(F)F)c2)c2ccccc2C1=O	none (no result: Shiga toxin inh, Cycloheximide cs)
CN(CCc1nc2ccccc2[nH]1)Cc1nc(CC2CC2)no1	none
CCN(Cc1cnn(C)c1)C(=O)c1cc(COc2ccc3c(c2)CCCC3)on1	none
COc1cc(C2c3c(oc4ccc(C)cc4c3=O)C(=O)N2Cc2ccccc2)ccc1O (stereo unspecified)	none (no result: Shiga toxin inh, Cycloheximide cs)
Cc1cc2ncn(/N=C/c3cccnc3)c2cc1C	none
O=C(Nc1cccc(NC(=O)c2cccnc2)c1)c1cccnc1	none (no result: FMDV antiviral)
Cc1nc2nc(CNC(=O)c3cccc(F)c3)nn2c(C)c1CCC(=O)Nc1cccc(Cl)c1	none (no result: Shiga toxin inh, Cycloheximide cs)
CCc1ccccc1NC(=O)CCNS(=O)(=O)c1ccc2c(c1)CCN2C(=O)C1CC1	none (no result: Shiga toxin inh, Cycloheximide cs)
CN(C)C(CNC(=O)NC1CCCCC1)c1cccnc1 (stereo unspecified)	Sm TGR block 39.8µM
COc1ccc(/C=N/NC(=O)c2ccc[nH]2)cc1	Shiga toxin inh 77.1, Cycloheximide cs 29.3
CCOC(=O)c1[nH]c(C)c(CCC(=O)Nc2c(C)cc(C)cc2C)c1C	none (no result: Shiga toxin inh, Cycloheximide cs)
COc1ccccc1/C=C/C(=O)c1ccc(Cl)cc1	Shiga toxin inh 83.1, Cycloheximide cs 42.2
Fc1ccccc1-c1nc(-c2ccccc2)no1	Shiga toxin inh 68, Cycloheximide cs 40
COC(=O)/C(C#N)=C1/C=Cc2ccccc2N1C	Shiga toxin inh 61.0, Cycloheximide cs 25.6
Cc1ccc(-c2nnc(CSc3nncn3N)o2)cc1	Cycloheximide cs 19
O/C=c1\ccc2cccc3nc(C(F)(F)F)nc1c23	Sm TGR block 3.16µM, FMDV antiviral 12.6µM
CCN1CCCC1CNC(=O)c1cnn(-c2nccc(-c3cc(OC)ccc3OC)n2)c1C (stereo unspecified)	none (no result: Shiga toxin inh, Cycloheximide cs, Sm TGR block)
COc1ccc2c(c1)c1c(c(=O)n(-c3ccc(OC)c(OC)c3)c(=O)n1Cc1ccccc1C)n2C	none
O=C(/C=C\c1ccccc1)NC1CC(=O)N(c2ccccc2)C1 (stereo unspecified)	none (no result: Shiga toxin inh, Cycloheximide cs)
Cc1ccc(NC(=O)c2ccc3c(c2)OCO3)cc1Cl	Shiga toxin inh 90, Cycloheximide cs 45
CCn1nnc2cc(C(=O)Nc3cccc(C)c3C)ccc21	none (no result: Shiga toxin inh, Cycloheximide cs)
O=C(Nc1ccc2c(c1)OCO2)c1ccc2nc[nH]c2c1	Shiga toxin inh 68, Cycloheximide cs 52
Cc1cc(C)c2c(n1)sc1c(=O)n(-c3cc(Cl)ccc3C)nnc12	none (no result: Shiga toxin inh, Cycloheximide cs)
